# Results reported in PubChem BioAssay AID641 (Vanderbilt High Throughput Screening Facility, 2007).
# Among all 58,000 compounds or so, about 3,400 (5.9%) were called active. Shown is part of a subset that was picked to be rich in actives. A number with no mark means an inactive call.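 The calls were made as follows: active = luminescence count or its row- and column-corrected plate score outside the 99.7% band of the plate's sample wells, on either side; inactive = the rest.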
# Target: D(1A) dopamine receptor (Homo sapiens) (UniProt P21728)
# Sequence (P21728 whole entry, looked up): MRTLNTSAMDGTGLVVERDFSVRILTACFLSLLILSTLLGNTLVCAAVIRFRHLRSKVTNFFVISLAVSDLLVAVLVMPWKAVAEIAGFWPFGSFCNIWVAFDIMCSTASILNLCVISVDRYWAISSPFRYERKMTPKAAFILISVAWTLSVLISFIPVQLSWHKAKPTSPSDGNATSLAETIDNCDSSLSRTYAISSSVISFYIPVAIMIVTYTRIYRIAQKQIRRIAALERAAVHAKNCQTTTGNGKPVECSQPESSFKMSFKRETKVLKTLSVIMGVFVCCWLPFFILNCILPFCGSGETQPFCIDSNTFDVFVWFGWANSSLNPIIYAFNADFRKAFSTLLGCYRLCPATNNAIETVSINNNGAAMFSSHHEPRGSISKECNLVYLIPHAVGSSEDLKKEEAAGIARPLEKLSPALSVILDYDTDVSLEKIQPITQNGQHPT
# Test: D1 CRE-luciferase signal change, two-sided – cell-based, HEK293 D1, dopamine EC30, D1 allosteric modulator project, primary screen (AID 641)
# Settings: dopamine EC30 potentiation, at 10 µM, actives deviate in either direction
row,SMILES,B-score
1,CCn1c2c(c3ccc(OC)cc31)CCCC2=O,0.923
2,O=c1/c(=C/c2ccc(CNS(=O)(=O)c3ccccc3)o2)sc2n1CCN=2,-0.139
3,CC/C(=N\O)C(C)(C)/[N+]([O-])=C/c1ccc(Br)cc1,0.458
4,COc1ccc(OC)c(-n2cc3c(=O)n(C)c(=O)n(C)c3c2)c1,1.9
5,Cc1ccc(-c2nn(-c3ccccc3)cc2CN(Cc2ccccc2)C(=O)CCC(=O)O)o1,13.6 (active)
6,CCOc1ccccc1/C=c1\sc2nc(-c3ccco3)nn2c1=O,-0.399
7,COc1ccc(-c2nc(CS(=O)CC(=O)N3CCc4ccccc4C3)c(C)o2)cc1 (stereo not drawn),-0.182
8,O=C(c1cccs1)N1CCN(Cc2ccc3c(c2)OCO3)CC1,-0.554
9,CCN(c1ccccc1)S(=O)(=O)c1ccc(N)cc1,0.0758
10,N#Cc1ccc(COC(=O)Cn2nnc(-c3ccccc3)n2)cc1,0.71
11,Cc1cccc(N2CCN(Cc3c(C)n(C)n(-c4ccccc4)c3=O)CC2)c1C,-0.359
12,O=C(CSc1nc(-c2ccco2)cc(C(F)(F)F)n1)NCc1cccs1,0.0388
13,O=C(CSc1nnc2scc(-c3ccc(F)cc3)n12)NCc1ccco1,6.74 (active)
14,CCC(=O)c1cc2c(cc1NC(=O)c1cccs1)OCCO2,1.41
15,NC(=O)c1ccsc1NC(=O)c1ccco1,0.317
16,Cc1cc(C)n(-c2ccc(Cl)c(C(=O)O)n2)n1,-0.569
17,COC(=O)c1cnn2c(C(F)(F)F)cc(-c3ccco3)nc12,1.18
18,Cc1ccc(-n2ncc3c(N4CCN(c5ccc(F)cc5)CC4)ncnc32)c(C)c1,-2.95 (active)
19,COc1ccc(-c2nnco2)cc1OC,9.98 (active)
20,Cc1cccc(NC(=O)C2CCN(S(=O)(=O)c3cccc4cccnc34)CC2)c1,-1.64
21,CCOC(=O)Cn1c(=O)oc2cc(S(=O)(=O)N(C)Cc3ccco3)ccc21,0.239

row,SMILES,B-score
1,CC1OC2C(OC1C)N(S(C)(=O)=O)CCN2S(C)(=O)=O (stereo not drawn),-0.145
2,COC(=O)c1sc(NC(=O)c2csc3c2CCCC3)nc1C,0.102
3,CN1C(=O)CC(N2CCN(c3ccccn3)CC2)C1=O (stereo not drawn),-0.0528
4,Cc1nc(-c2ccc(NC(=O)c3cccs3)cc2)cs1,-5.86 (active)
5,COc1ccc(-c2cc(C(F)(F)F)nc(SCCC(=O)NCc3ccco3)n2)cc1,0.0331
6,COc1ccc(CCNC(=O)CCn2c(=O)oc3ccccc32)cc1OC,6.86 (active)
7,Cc1ccc(C2CC(c3cccc(Br)c3)n3nc(N)nc3N2)cc1 (stereo not drawn),9.49 (active)
8,Nc1nc2n(n1)C(c1ccco1)CC(c1ccc(Cl)c(Cl)c1)N2 (stereo not drawn),0.226
9,Cc1ccc(C2CC(c3cccc(C)c3)n3nc(N)nc3N2)cc1 (stereo not drawn),6.52 (active)
10,CC1(C)CN=C(N2CCN(c3ncnc4sc5c(c34)CCCC5)CC2)S1,-0.977
11,Cc1ccc(S(=O)(=O)c2c(N)n(C)c3nc4ccccc4nc23)cc1,8.84 (active)
12,CC12CN3CC(C)(CN(C1)C3c1ccc(Cl)cc1Cl)C2=O (stereo not drawn),-0.693
13,CCOc1ccccc1C1CC(c2ccc(Cl)cc2)Nc2nc(N)nn21 (stereo not drawn),1.36
14,Cc1cc(C(F)(F)F)nn1-c1nc(-c2ccco2)cc(C(F)(F)F)n1,9.17 (active)
15,Cc1ccc(SCc2cc(=O)[nH]c(N3CCCCC3)n2)cc1,1.14
16,O=C(CSc1nnc(-c2cccs2)n1-c1ccccc1)NCc1ccco1,0.124
17,O=P(c1cccs1)(c1cccs1)c1cccs1,-0.658
18,CCCN(CCC)C(=O)C1c2ccccc2Oc2ccccc21,0.123
19,CCOC(=O)c1ccccc1NC(=O)CC1Nc2ccccc2NC1=O (stereo not drawn),-0.897
20,CCOC(=O)N1CCN(C(=O)CN(c2ccc(C)c(C)c2)S(=O)(=O)c2ccccc2)CC1,-0.0191
21,O=C(NCc1ccccn1)c1cc2ccccc2oc1=O,0.0147

row,SMILES,B-score
1,CCOC(=O)c1[nH]c2ccc(OC)cc2c1NC(=O)N1CCOCC1,1.26
2,CCCNS(=O)(=O)c1ccc2c(c1)CCCN2C(C)=O,-1.43
3,COc1ccc(-c2nc(CS(=O)CC(=O)NCc3ccccn3)c(C)o2)cc1 (stereo not drawn),-1.3
4,Cc1cc(/C=N/n2cnnc2)c(C)n1-c1cccc(C(=O)O)c1,-0.0541
5,CN(CC(=O)NC1CCCCC1)S(=O)(=O)c1cccc2cccnc12,-1.04
6,CCc1c(O)nc(SCC(=O)N2CCCCC2)n(-c2ccccc2C)c1=O,0.0102
7,Cc1cc(=O)cc(C)[nH]1,-0.271
8,Cc1cc(C)c2nc(N3CCCC3)c(C#N)cc2c1,0.082
9,COc1cc2cc(CN(CCN3CCCC3)C(=O)Nc3ccccc3Cl)c(=O)[nH]c2cc1OC,-0.557
10,COc1ccc(C(=O)n2nc(-c3ccc(C)cc3)nc2N)cc1OC,0.0973
11,CCn1cc(C(=O)N2CC=C(c3ccccc3)CC2)c(=O)c2ccc(C)nc21,1.17
12,CCn1c(Cc2ccccc2)nnc1SCC(=O)Nc1ccccc1,-0.326
13,C=CCOC(=O)C1=C(C)OC(N)=C(C#N)C1c1ccc(F)cc1 (stereo not drawn),0.241
14,CCOc1ccc2c(c1)cc(CN(C(=O)CC)C1CCCCC1)c1nnnn12,12.6 (active)
15,CC(=O)c1ccc(Oc2cc(C)nc(-n3nc(C)cc3C)n2)cc1,11.6 (active)
16,COC(=O)c1cc(OC)c(OC)cc1NC(=O)C1CCCO1 (stereo not drawn),3.46
17,COc1ccc(CNC(=O)c2cc3c(=O)n4ccccc4nc3n(CC3CCCO3)c2=N)cc1 (stereo not drawn),-0.73
18,O=C(Nc1ccc2c(c1)OCCO2)C1CCCN(c2ncccn2)C1 (stereo not drawn),-3.93 (active)
19,Cc1ccc(S(=O)(=O)NCc2nc3ccccc3c(=O)n2N)cc1,-0.0901
20,c1ccc(-n2ncc(-c3nn[nH]n3)n2)cc1,-1.26
21,CCn1ncc(C2=NOC(C(=O)N3CCN(c4ccccc4)CC3)C2)c1C (stereo not drawn),-0.447
